# High-throughput results as filed in PubChem.
# Six1-Eya2 inh – qHTS Assay for Inhibitors of the Six1/Eya2 Interaction; AlphaScreen GST-Six1/His-Eya2 binding, biochemical; stronger effect = lower value; 360,000 tested, 0.56% active; AID 651725, 2012; activity change, % (concentration not given with the values); in the data active = activity change below about -65%; inconclusive = mostly about -30% to -63%
# Target sequence (O00167 whole entry, looked up): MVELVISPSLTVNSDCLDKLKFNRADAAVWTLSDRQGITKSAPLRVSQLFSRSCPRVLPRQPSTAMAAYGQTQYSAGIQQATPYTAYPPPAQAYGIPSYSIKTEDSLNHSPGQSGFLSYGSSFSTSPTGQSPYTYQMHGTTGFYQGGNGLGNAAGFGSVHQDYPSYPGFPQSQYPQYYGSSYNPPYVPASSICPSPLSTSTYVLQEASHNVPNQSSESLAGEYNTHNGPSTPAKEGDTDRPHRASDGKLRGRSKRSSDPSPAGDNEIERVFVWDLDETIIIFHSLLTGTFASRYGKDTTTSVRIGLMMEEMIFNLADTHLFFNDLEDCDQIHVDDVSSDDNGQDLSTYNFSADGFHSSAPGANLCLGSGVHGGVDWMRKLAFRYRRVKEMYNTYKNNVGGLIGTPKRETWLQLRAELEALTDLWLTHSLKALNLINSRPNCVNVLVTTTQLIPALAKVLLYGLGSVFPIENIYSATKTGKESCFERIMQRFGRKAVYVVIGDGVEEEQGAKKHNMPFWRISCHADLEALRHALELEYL
# Target sequence (Q15475 whole entry, looked up): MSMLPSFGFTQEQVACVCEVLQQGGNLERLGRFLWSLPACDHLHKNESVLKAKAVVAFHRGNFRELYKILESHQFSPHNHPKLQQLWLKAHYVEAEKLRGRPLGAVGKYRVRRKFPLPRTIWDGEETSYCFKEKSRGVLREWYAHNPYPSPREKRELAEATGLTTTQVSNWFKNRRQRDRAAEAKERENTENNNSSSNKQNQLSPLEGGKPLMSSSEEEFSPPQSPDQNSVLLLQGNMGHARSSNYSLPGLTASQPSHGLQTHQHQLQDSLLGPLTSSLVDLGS
#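 Six1/Eya2 binding was read as AlphaScreen signal after compounds were pinned into GST-Six1 plus His-tagged Eya2 (5X stock 250/500 nM) in pH 8.0 Tris/NaCl/TCEP buffer, beads added, then incubated 1 h, 37 C, dark.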
# DT40 TDP1 no CPT – qHTS for Inhibitors of human tyrosyl-DNA phosphodiesterase 1 (TDP1): qHTS in cells in absence of CPT; DT40 Tdp1-/- hTDP1 cells, no CPT, ATP luminescence, 48 h; Potency, µM (doses to about 46.2 µM), without a hit: at the highest dose activity change, negative = growth inhibition, actives largely listed as inhibitors; 420,000 tested, 15% active; AID 686978, 2013; note: potency is the fitted concentration of half-maximal effect; nearly all actives have a fitted effect of over 55% in size
#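 Growth kinetics read by CellTiter-Glo luminescence after ≥48 hr at 37 °C. Cells: DT40 Tdp1-/- stably carrying human TDP1, 400 per well, compound exposure in the absence of CPT (DMSO vehicle).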
# CtBP-E1A blk – qHTS Assay for Inhibitors of the CtBP/E1A Interaction | CtBP / adenovirus E1A interaction (AlphaScreen) | AlphaScreen GST-E1A/His-CtBP binding, 1536-well; stronger effect = lower value | activity change, % (no concentration beside the values) | 340,000 tested, 0.49% active | AID 651724, 2012; in the data active = activity change below about -65%; inconclusive = mostly about -30% to -63%
#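 Homogeneous bead-based format: GST-tagged E1A captured on glutathione donor beads, His-tagged CtBP on nickel acceptor beads; compounds precede bead addition by 2 h at 37 °C.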
# TDP1 cell CPT – qHTS for Inhibitors of human tyrosyl-DNA phosphodiesterase 1 (TDP1): qHTS in cells in presence of CPT. AID 686979, 2013. chicken DT40 Tdp1-/-;hTDP1 cells + 20 nM CPT, ATP luminescence, 48 h. Potency, µM (top dose mostly 46.2 µM), without a hit: top-dose activity change, negative = growth inhibition, most hits filed as inhibitors. 420,000 tested, 12% active; note: potency is the fitted concentration of half-maximal effect; nearly all actives have a fitted effect of over 55% in size
#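 Cell growth measured by CellTiter-Glo luminescence after a minimum 48 h, 37 C compound exposure with 20 nM CPT in Tdp1-knockout DT40 cells stably expressing hTDP1, seeded 400/well; qHTS titration format.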
# TDP1 block – qHTS Assay for Inhibitors of Tyrosyl-DNA Phosphodiesterase (TDP1); AID 485290, 2010; recombinant TDP1, AlphaScreen DNA substrate cleavage; Potency, µM (titrated, usually from 130 µM), inactives show at the top dose activity change, negative = inhibition, actives largely listed as inhibitors; 350,000 tested, 0.28% active; note: potency is the fitted concentration of half-maximal effect; nearly all actives have a fitted effect of over 40% in size
#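 Tdp1 1 nM final; 15 min RT w/ cpd; substrate 15 nM, 5 min; beads 10 ug/ml, 10 min; AlphaScreen read. Neg ctrl: no enzyme.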
# IL-1B inflam inh – qHTS for Inhibitors of Inflammasome Signaling: IL-1-beta AlphaLISA Primary Screen; THP-1 LPS/ATP IL-1B secretion, AlphaLISA, 16 h; stronger effect = lower value; activity change, % at 57.5 µM; 360,000 tested, 4.7% active; AID 743279, 2014; in the data active = activity change below about -50%; inconclusive = mostly about -30% to -49%
#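 THP-1 cells pretreated 1 hr with compounds (up to 57.5 uM final), then stimulated with LPS (250 ng/mL final) plus ATP (1.25 mM final); secreted IL-1B measured by AlphaLISA after 16 hr, decreased signal indicating inhibition.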
# * = called active by the depositor; i = inactive; ? = inconclusive; . = no result shown; [ ] = dose if it differs, or a comment. A selection: hits, their analogues and other compounds. The true share with any hit is near 18%. Unless noted, calls come from the whole dose curve; as a rule, active = well fitted curve in the direction sought with a large enough effect; inconclusive = small, poorly fitted or top-dose-only effect, or another doubt; inactive = no such curve, though single readings can be large; an effect the other way counts as inactive or inconclusive. % is set by controls: 0 for no effect and ±100 for the full control effect.
SMILES,Six1-Eya2 inh,DT40 TDP1 no CPT,CtBP-E1A blk,TDP1 cell CPT,TDP1 block,IL-1B inflam inh
COc1ccc(NC(=O)CSc2n[nH]c(-c3ccccc3)n2)cc1Cl,.,?,.,?,2.7%,.
CCOc1ccc(OCCC(=O)OCC(=O)NC2CCCCC2)cc1,6.5,-2.8%,-1.9,-6.8%,-3.8%[56.1 µM],4.1
Brc1ccc2nc(C3CCCCC3)c(Cc3ccsc3)n2c1,1.5,16.4µM*,-0.1,20.6µM*,.,0.0
COC(=O)Cc1[nH]nc2c1C(C1C=CCCC1)C(C#N)=C(N)O2 (stereo not drawn),-4.2,25.9µM*,2.9,?,1.1%,-61.6*
CC(C)(O)C#Cc1ccc(CN2CCCC(CNC(=O)c3ccco3)C2)cc1 (stereo not drawn),-0.9,-3.8%,0.1,-23.1%,0.1%,i
Cc1cnc(NC(=O)Nc2ccc(Cl)cc2)s1,-11.4,?,-14.8,?,8.0%,-2.9
Cc1cc(NS(=O)(=O)c2ccc(NC(=O)c3c(F)c(F)c(F)c(F)c3F)cc2)nc(C)n1,-15.8,-9.7%,-13.7,1.5%,5.2%,-20.2
COC(=O)c1c(C)oc2ccc(N(C(=O)c3ccncc3)S(=O)(=O)c3ccc(C)cc3C)cc12,4.0,4.11µM*,2.6,2.59µM*,-2.7%,?
CC1=NN(C(N)=S)C(=O)C1N=Nc1ccccc1[N+](=O)[O-] (stereo not drawn),-0.8,-20.4%,-9.9,?,.,15.9
O=C1c2ccccc2-c2nc3ccccc3cc21,?,?,?,?,.,-5.7
CC1Cc2cc(S(=O)(=O)NCc3ccc(Cl)cc3)ccc2N1C(=O)C1CCC1 (stereo not drawn),.,13µM*,.,23.1µM*,8.7%,.
Cn1c(Cc2ccccc2)nnc1SCC(=O)N1CCCCC1,3.3,-6.1%,0.9,-11.3%,4.2%[56.1 µM],-6.9
N#CC(C#N)=c1ccc2c(c1)N1C3=C(CCCC3)CC3CCCCC31N=2 (stereo not drawn),-25.8,?,-5.8,?,6.2%,-116.7*
C=CCN(c1ccccc1)S(=O)(=O)c1cccc(C(=O)NCC(c2cccs2)N2CCOCC2)c1 (stereo not drawn),0.4,7.31µM*,-1.8,13µM*,2.0%,0.2
CCOc1ccc(S(=O)(=O)NCCC(=O)Nc2ccncc2)cc1,2.0,-7.4%,2.4,-6.1%,.,26.8
O=[N+]([O-])c1cccc(/C=N/n2c(-c3cccnc3)n[nH]c2=S)c1,-19.6,-26.3%,-9.9,?,8.0%,23.5
CC1=C(C(=O)N2CCCCCC2)CC(CC(=O)NC2CCCCC2)C(=O)N1Cc1ccccc1 (stereo not drawn),0.2,?,2.3,?,.,-24.3
C=CCSc1nc(-c2ccc(OC)cc2)c(C#N)c(=O)n1CC=C,10.6,25.9µM*,4.4,16.4µM*,-6.2%,-101.8*
CCOC(=O)c1cnc2cc(C(F)(F)F)ccc2c1N1CCN(c2cccc(Cl)c2)CC1,.,23.1µM*,.,?,3.2%,.
CCN(CC)C(=O)CSc1nc(O)c(Cc2ccccc2)c(=O)n1-c1ccccc1,2.4,?,4.3,-28.4%,4.1%,4.8
CCC(=O)N1CCC(NC(=O)Nc2ccc(OC(F)(F)F)cc2)CC1,0.3,-22.9%,4.7,-21.7%,-0.5%,15.6
CCc1nc2ccc(C(=O)NCc3ccccc3OC)cn2c1N(C)C(=O)Cc1ccccc1,4.1,?,5.5,?,.,7.2
C/C(=C\C(=O)c1ccc(Cl)cc1)Nc1ccc(Br)cc1,2.6,-28.2%,5.0,-3.3%,.,-50.3*
CCN(C(=O)c1ccc2c(c1)N(Cc1cccc(Cl)c1)C(=O)c1ccccc1S2=O)c1ccccc1 (stereo not drawn),.,16.4µM*,.,?,4.7%,.
COC(=O)c1ccc(C(NC(=O)OCc2ccccc2)/C(=C/[C@@H](C)C(=O)NCCF)c2cccnc2)cc1 (stereo partly drawn),.,.,.,.,5.1%,.
SMILES,Six1-Eya2 inh,DT40 TDP1 no CPT,CtBP-E1A blk,TDP1 cell CPT,TDP1 block,IL-1B inflam inh
O=C(COC(=O)CNS(=O)(=O)c1ccccc1)Nc1ncc(Cl)cc1Cl,29.1,6.51µM*,.,6.4%,-6.9%,-16.1
CCc1ccc(-n2nc3cc(C)c(NC(=O)c4cccc5ccccc45)cc3n2)cc1,.,?,.,20.6µM*,1.9%,.
Cc1[nH]nc2nc(SCC(=O)NCC3CCCO3)n(-c3ccc(Br)cc3)c(=N)c12 (stereo not drawn),-65.0*,?,?,14.6µM*,0.0%,-24.0
O=C(CSc1nnc2c(n1)[nH]c1ccccc12)N1CCCCC1,?,-27.1%,?,-0.5%,.,11.2
CCOC(=O)c1cccc(NC(=O)CCCn2c(C)c3cnn(-c4ccccc4)c(=O)c3c2C)c1,.,16.4µM*,.,18.4µM*,12.7%,.
COc1ccccc1C(=O)COC(=O)CN1C(=O)c2ccccc2C1=O,0.3,11.4%,6.1,-11.8%,-0.3%,-15.9
CCc1cc2cc(C)ccc2nc1SCC(=O)N1CC(=O)Nc2ccccc21,-25.6,?,-8.3,?,-11.5%,-74.4*
Cc1cccc(NC(=O)CSc2nnc3[nH]c(=O)cc(-c4ccccc4)n23)c1C,.,-10.8%,.,?,0.0%,.
CC1(C)CC(=O)C2=C(C1)Oc1nc3ccccc3cc1C2C(C#N)C#N (stereo not drawn),-1.6,4.11µM*,3.7,2.91µM*,5.2%,-93.0*
CC1(Cc2ccccc2OC(F)(F)F)C(=O)Nc2ccc(S(=O)(=O)NC3CCCCC3)cc21 (stereo not drawn),-3.8,?,-10.6,?,.,-2.0
